# Several values for one entry are separate records, joined by “and”; a condition that tells them apart may be missing. Equal values may be shown once. Records with an inconclusive call do not appear. Values without a mark were called inactive. Activity calls are given as the source filed them. Calls come from the whole dose curve; as a rule, active = well fitted curve in the direction sought with a large enough effect; inconclusive = small, poorly fitted or top-dose-only effect, or another doubt; inactive = no such curve, though single readings can be large; an effect the other way counts as inactive or inconclusive.
# How the values were obtained:
# [1] = Quantitative highthroughput screen to assess conditional lethalithy of SEM cells grown in RPMI1640 with unreated serum (RPMI+s) (AID 1963883); note: potency is the fitted concentration of half-maximal effect; nearly all actives have a fitted effect of over 35% in size
# In short: (§1)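 Each medium arm—HPLM with 10% dialyzed FBS, or RPMI1640 with 5 mM glucose and 10% untreated or dialyzed FBS—was screened against an 11-point, 3-fold compound titration for 48 h at 37 °C, with CellTiter-Glo luminescence as endpoint.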
# [2] = Cellular viability qHTS for adrenocortical cancer (ACC) cell line SW-13 (AID 1963989); details: SW-13 ACC cells viability, CellTiter-Glo, 48 h; activity (max response): hits give low values;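 note: cells grown in serum-free medium with ITS supplement; % is set by controls: 0 for no effect and ±100 for the full control effect; nearly all actives have a fitted effect of over 65% in size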
# In short: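 SW-13 cells in ITS-supplemented serum-free DMEM were plated overnight, then exposed for 48 h at 37C to compound titrations (up to 46 uM final). Viability was read by CellTiter-Glo luminescence; four-parameter logistic fits gave IC50 and efficacy.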
# [3] = Quantitative highthroughput screen to assess conditional lethalithy of P12 Ichikawa cells grown in Human Plasma-Like Medium with dialyzed fetal bovine serum (HPLM+ds) (AID 1963879); details: Potency: viability; note: series mostly up to about 46 µM; nearly all actives have a fitted effect of over 35% in size
# In short: as §1
# [4] = Quantitative highthroughput screen to assess conditional lethalithy of SEM cells grown in Human Plasma-Like Medium with dialyzed fetal bovine serum (HPLM+ds) (AID 1963882); note: nearly all actives have a fitted effect of over 35% in size; note: potency is the fitted concentration of half-maximal effect; for viability: series mostly up to about 46 µM
# In short: as §1
# [5] = Cellular viability qHTS for adrenocortical cancer (ACC) cell line NCI-H295R (AID 1963990); note: nearly all actives have a fitted effect of over 60% in size; note: potency is the fitted concentration of half-maximal effect
# In short: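 Luminescent ATP read-out (CellTiter-Glo, 20 min RT) after 48 h drug exposure of NCI-H295R cells; a titration up to 46 uM final. Data normalized to doxorubicin (100% inhibition) and DMSO (0%); 4-parameter fit gives IC50, max response.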
# [6] = Quantitative highthroughput screen to assess conditional lethalithy of P12 Ichikawa cells grown in RPMI1640 with untreated serum (RPMI+s) (AID 1963881); details: Potency: viability; note: potency is the fitted concentration of half-maximal effect; nearly all actives have a fitted effect of over 35% in size
# In short: as §1
# [7] = Quantitative highthroughput screen to assess conditional lethalithy of SEM cells grown in RPMI1640 with dialyzed fetal bovine serum (RPMI+ds) (AID 1963884); note: nearly all actives have a fitted effect of over 35% in size; note: potency is the fitted concentration of half-maximal effect;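 for viability: series mostly up to about 46 µM; 100% = DMSO control wells and 0% = empty wells without cells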
# In short: as §1
# [8] = Quantitative highthroughput screen to assess conditional lethalithy of P12 Ichikawa cells grown in RPMI1640 with dialyzed fetal bovine serum (RPMI+ds) (AID 1963880); details: Potency: P12-Ichikawa viability
# In short: as §1
smiles,measurement,setting,value
CCCCC[C@H](O)C=C[C@H]1[C@H](O)CC(=O)[C@H]1CCCCCCC(=O)O,Potency,[1],4180 nM (active)
COc1ccc2[nH]c(S(=O)Cc3ncc(C)c(OC)c3C)nc2n1 (stereo not given),activity (max response),[2],4.99% and -14.4%
C[C@@H](Oc1ccc2[nH]nc(C=Cc3cnn(CCO)c3)c2c1)c1c(Cl)cncc1Cl,Potency,[1],264 nM (active)
COc1cc(C(=O)NS(=O)(=O)c2ccccc2C)ccc1Cc1cn(C)c2ccc(NC(=O)OC3CCCC3)cc12,Potency,[3],inactive
same,Potency,[4],20900 nM (active)
same,Potency,[5],28200 nM (active)
CCOC(=O)N1CCN([N+]([O-])=NOc2ccc([N+](=O)[O-])cc2[N+](=O)[O-])CC1,Potency,[6],23500 nM (active)
same,Potency,[1],4180 nM (active)
same,Potency,[7],4690 nM (active)
CS(=O)(=O)Oc1ccc2c(NC(N)=O)c(C(=O)c3ccc(Cl)cc3Cl)oc2c1,Potency,[4],inactive
same,Potency,[7],inactive
same,activity (max response),[2],-2.55%
same,Potency,[5],inactive
CC[C@@]1([C@@H]2O[C@@H]([C@H]3O[C@@](O)(CO)[C@H](C)C[C@H]3C)C[C@H]2C)CC[C@H]([C@]2(C)CC[C@]3(C[C@H](O)[C@@H](C)[C@@H]([C@@H](C)[C@@H](OC)[C@H](C)C(=O)O)O3)O2)O1,Potency,[8],2290 nM (active)
same,Potency,[6],1440 nM (active)
same,Potency,[4],512 nM (active)
same,Potency,[1],457 nM (active)
same,Potency,[7],1150 nM (active)
same,Potency,[5],715 nM (active)
COc1cc([C@@H]2c3cc4c(cc3[C@@H](O[C@@H]3O[C@@H]5CO[C@@H](c6cccs6)O[C@@H]5[C@H](O)[C@@H]3O)[C@H]3COC(=O)[C@H]23)OCO4)cc(OC)c1O,Potency,[6],743 nM (active)
